Experimental data published in the supplement of paper PMC8728848.
This is one part of a sample in which the strongest signals are shown more often than they occur.

What was measured:
Experiment in all cases: glycan array binding signal (z-score within array); higher = stronger binding
[1] = test system: Gal(b1-4)GlcNAc(b1-3)Gal(b1-4)Glc; conditions: glycan notation: IUPAC condensed, linker removed
Procedure, shortened: (§1)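 Negative Z-scores can be read as non-binding. The Z-score is calculated within each array and then averaged across arrays of one protein sequence at different concentrations or buffers and across linkers. Arrays, 3228 in all, were curated from the Consortium for Functional Glycomics database and kept only where the protein sequence was available.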

[2] = test system: Gal(b1-4)GlcNAc(b1-3)Gal(b1-4)[Fuc(a1-3)]GlcNAc(b1-3)Gal(b1-4)[Fuc(a1-3)]GlcNAc; conditions: glycan notation: IUPAC condensed, linker removed
Procedure, shortened: as §1

[3] = test system: Gal(b1-4)GlcNAc(b1-2)[Gal(b1-4)GlcNAc(b1-6)]Man(a1-6)[GlcNAc(b1-4)][Gal(b1-4)GlcNAc(b1-2)Man(a1-3)]Man(b1-4)GlcNAc(b1-4)GlcNAc; conditions: glycan notation: IUPAC condensed, linker removed
Procedure, shortened: as §1

[4] = test system: Gal(b1-4)GlcNAc(b1-3)[GlcNAc(b1-6)]Gal(b1-4)GlcNAc; conditions: glycan notation: IUPAC condensed, linker removed
Procedure, shortened: as §1

[5] = test system: Gal(b1-4)GlcNAc(b1-6)Gal(b1-4)GlcNAc; conditions: glycan notation: IUPAC condensed, linker removed
Procedure, shortened: as §1

[6] = test system: Gal(b1-4)GlcNAc(b1-2)Man(a1-3)[Gal(b1-4)GlcNAc(b1-2)][GlcNAc(b1-4)]Man(b1-4)GlcNAc(b1-4)GlcNAc; conditions: glycan notation: IUPAC condensed, linker removed
Procedure, shortened: as §1

[7] = test system: Gal(b1-4)GlcNAc(b1-2)[Gal(b1-4)GlcNAc(b1-4)]Man(a1-3)[Gal(b1-4)GlcNAc(b1-2)[Gal(b1-4)GlcNAc(b1-6)]Man(a1-6)]Man(b1-4)GlcNAc(b1-4)GlcNAc; conditions: glycan notation: IUPAC condensed, linker removed
Procedure, shortened: as §1

[8] = test system: Gal(b1-4)GlcNAc(b1-2)[Gal(b1-4)GlcNAc(b1-4)]Man(a1-3)[GlcNAc(b1-4)][Gal(b1-4)GlcNAc(b1-2)Man(a1-6)]Man(b1-4)GlcNAc(b1-4)GlcNAc; conditions: glycan notation: IUPAC condensed, linker removed
Procedure, shortened: as §1

[9] = test system: Gal(b1-4)GlcNAc(b1-3)Gal(b1-4)GlcNAc(b1-2)Man(a1-3)[Gal(b1-4)GlcNAc(b1-3)Gal(b1-4)GlcNAc(b1-2)Man(a1-6)]Man(b1-4)GlcNAc(b1-4)GlcNAc; conditions: glycan notation: IUPAC condensed, linker removed
Procedure, shortened: as §1

[10] = test system: Gal(b1-4)GlcNAc(b1-3)Gal(b1-4)GlcNAc(b1-3)Gal(b1-4)GlcNAc(b1-2)Man(a1-3)[Gal(b1-4)GlcNAc(b1-3)Gal(b1-4)GlcNAc(b1-3)Gal(b1-4)GlcNAc(b1-2)Man(a1-6)]Man(b1-4)GlcNAc(b1-4)[Fuc(a1-6)]GlcNAc; conditions: glycan notation: IUPAC condensed, linker removed
Procedure, shortened: as §1

[11] = test system: Gal(b1-4)GlcNAc(b1-3)Gal(b1-4)GlcNAc(b1-3)Gal(b1-4)GlcNAc(b1-2)[Gal(b1-4)GlcNAc(b1-3)Gal(b1-4)GlcNAc(b1-3)Gal(b1-4)GlcNAc(b1-6)]Man(a1-6)[Gal(b1-4)GlcNAc(b1-3)Gal(b1-4)GlcNAc(b1-3)Gal(b1-4)GlcNAc(b1-2)Man(a1-3)]Man(b1-4)GlcNAc(b1-4)[Fuc(a1-6)]GlcNAc; conditions: glycan notation: IUPAC condensed, linker removed
Procedure, shortened: as §1

[12] = test system: Gal(b1-4)GlcNAc(b1-3)Gal(b1-4)GlcNAc(b1-3)Gal(b1-4)GlcNAc(b1-3)Gal(b1-4)GlcNAc(b1-2)Man(a1-3)[Gal(b1-4)GlcNAc(b1-3)Gal(b1-4)GlcNAc(b1-3)Gal(b1-4)GlcNAc(b1-3)Gal(b1-4)GlcNAc(b1-2)Man(a1-6)]Man(b1-4)GlcNAc(b1-4)[Fuc(a1-6)]GlcNAc; conditions: glycan notation: IUPAC condensed, linker removed; mutation: R125K
Procedure, shortened: as §1

[13] = test system: Gal(b1-4)GlcNAc(b1-3)Gal(b1-4)GlcNAc(b1-3)Gal(b1-4)GlcNAc(b1-3)Gal(b1-4)GlcNAc(b1-3)Gal(b1-4)GlcNAc(b1-2)Man(a1-3)[Gal(b1-4)GlcNAc(b1-3)Gal(b1-4)GlcNAc(b1-3)Gal(b1-4)GlcNAc(b1-3)Gal(b1-4)GlcNAc(b1-3)Gal(b1-4)GlcNAc(b1-2)Man(a1-6)]Man(b1-4)GlcNAc(b1-4)GlcNAc; conditions: glycan notation: IUPAC condensed, linker removed
Procedure, shortened: as §1

[14] = test system: Gal(b1-4)GlcNAc(b1-3)Gal(b1-4)GlcNAc(b1-3)[Gal(b1-4)GlcNAc(b1-3)Gal(b1-4)GlcNAc(b1-6)]GalNAc; conditions: glycan notation: IUPAC condensed, linker removed
Procedure, shortened: as §1

[15] = test system: Gal(b1-4)GlcNAc(b1-3)[Gal(b1-4)GlcNAc(b1-6)]Gal(b1-4)GlcNAc; conditions: glycan notation: IUPAC condensed, linker removed
Procedure, shortened: as §1

[16] = test system: Gal(b1-4)GlcNAc(b1-3)Gal(b1-4)GlcNAc(b1-2)[Gal(b1-4)GlcNAc(b1-3)Gal(b1-4)GlcNAc(b1-6)]Man(a1-6)[Gal(b1-4)GlcNAc(b1-3)Gal(b1-4)GlcNAc(b1-2)Man(a1-3)]Man(b1-4)GlcNAc(b1-4)[Fuc(a1-6)]GlcNAc; conditions: glycan notation: IUPAC condensed, linker removed
Procedure, shortened: as §1

[17] = test system: Gal(b1-4)GlcNAc(b1-3)Gal(b1-4)GlcNAc; conditions: glycan notation: IUPAC condensed, linker removed
Procedure, shortened: as §1

[18] = test system: Gal(b1-4)GlcNAc(b1-2)Man(a1-6)Man(b1-4)GlcNAc(b1-4)GlcNAc; conditions: glycan notation: IUPAC condensed, linker removed
Procedure, shortened: as §1

[19] = test system: Gal(b1-4)GlcNAc(b1-3)Gal(b1-4)GlcNAc(b1-3)Gal(b1-4)GlcNAc(b1-2)Man(a1-3)[Gal(b1-4)GlcNAc(b1-3)Gal(b1-4)GlcNAc(b1-3)Gal(b1-4)GlcNAc(b1-2)Man(a1-6)]Man(b1-4)GlcNAc(b1-4)GlcNAc; conditions: glycan notation: IUPAC condensed, linker removed
Procedure, shortened: as §1

[20] = test system: Gal(b1-4)GlcNAc(b1-3)GalNAc; conditions: glycan notation: IUPAC condensed, linker removed
Procedure, shortened: as §1

Chain of CHI3L1 (Homo sapiens), P36222 (P36222 whole entry): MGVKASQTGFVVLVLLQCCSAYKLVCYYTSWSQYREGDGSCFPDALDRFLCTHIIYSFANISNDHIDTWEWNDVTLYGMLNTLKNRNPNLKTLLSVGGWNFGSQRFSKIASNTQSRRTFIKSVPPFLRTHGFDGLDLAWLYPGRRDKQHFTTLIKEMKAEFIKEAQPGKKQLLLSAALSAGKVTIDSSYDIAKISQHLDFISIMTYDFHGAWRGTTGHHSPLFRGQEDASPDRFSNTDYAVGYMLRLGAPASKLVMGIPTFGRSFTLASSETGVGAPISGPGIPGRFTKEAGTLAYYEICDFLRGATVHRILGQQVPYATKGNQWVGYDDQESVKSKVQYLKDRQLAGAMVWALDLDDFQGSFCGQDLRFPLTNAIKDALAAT
Chain of PILRa (Mus musculus), Q2YSF3 (Q2YSF3 entry or part of it): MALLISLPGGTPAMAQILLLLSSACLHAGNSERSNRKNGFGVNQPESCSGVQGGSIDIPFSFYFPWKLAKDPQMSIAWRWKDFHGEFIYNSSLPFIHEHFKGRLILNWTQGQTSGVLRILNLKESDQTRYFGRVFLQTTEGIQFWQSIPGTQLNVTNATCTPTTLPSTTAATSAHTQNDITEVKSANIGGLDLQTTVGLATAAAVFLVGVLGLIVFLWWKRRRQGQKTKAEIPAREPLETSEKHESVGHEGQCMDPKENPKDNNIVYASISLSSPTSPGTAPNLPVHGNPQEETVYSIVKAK
Chain of Neurocan (Homo sapiens), O14594 (O14594 other isoform, or with tags, fused parts or gaps): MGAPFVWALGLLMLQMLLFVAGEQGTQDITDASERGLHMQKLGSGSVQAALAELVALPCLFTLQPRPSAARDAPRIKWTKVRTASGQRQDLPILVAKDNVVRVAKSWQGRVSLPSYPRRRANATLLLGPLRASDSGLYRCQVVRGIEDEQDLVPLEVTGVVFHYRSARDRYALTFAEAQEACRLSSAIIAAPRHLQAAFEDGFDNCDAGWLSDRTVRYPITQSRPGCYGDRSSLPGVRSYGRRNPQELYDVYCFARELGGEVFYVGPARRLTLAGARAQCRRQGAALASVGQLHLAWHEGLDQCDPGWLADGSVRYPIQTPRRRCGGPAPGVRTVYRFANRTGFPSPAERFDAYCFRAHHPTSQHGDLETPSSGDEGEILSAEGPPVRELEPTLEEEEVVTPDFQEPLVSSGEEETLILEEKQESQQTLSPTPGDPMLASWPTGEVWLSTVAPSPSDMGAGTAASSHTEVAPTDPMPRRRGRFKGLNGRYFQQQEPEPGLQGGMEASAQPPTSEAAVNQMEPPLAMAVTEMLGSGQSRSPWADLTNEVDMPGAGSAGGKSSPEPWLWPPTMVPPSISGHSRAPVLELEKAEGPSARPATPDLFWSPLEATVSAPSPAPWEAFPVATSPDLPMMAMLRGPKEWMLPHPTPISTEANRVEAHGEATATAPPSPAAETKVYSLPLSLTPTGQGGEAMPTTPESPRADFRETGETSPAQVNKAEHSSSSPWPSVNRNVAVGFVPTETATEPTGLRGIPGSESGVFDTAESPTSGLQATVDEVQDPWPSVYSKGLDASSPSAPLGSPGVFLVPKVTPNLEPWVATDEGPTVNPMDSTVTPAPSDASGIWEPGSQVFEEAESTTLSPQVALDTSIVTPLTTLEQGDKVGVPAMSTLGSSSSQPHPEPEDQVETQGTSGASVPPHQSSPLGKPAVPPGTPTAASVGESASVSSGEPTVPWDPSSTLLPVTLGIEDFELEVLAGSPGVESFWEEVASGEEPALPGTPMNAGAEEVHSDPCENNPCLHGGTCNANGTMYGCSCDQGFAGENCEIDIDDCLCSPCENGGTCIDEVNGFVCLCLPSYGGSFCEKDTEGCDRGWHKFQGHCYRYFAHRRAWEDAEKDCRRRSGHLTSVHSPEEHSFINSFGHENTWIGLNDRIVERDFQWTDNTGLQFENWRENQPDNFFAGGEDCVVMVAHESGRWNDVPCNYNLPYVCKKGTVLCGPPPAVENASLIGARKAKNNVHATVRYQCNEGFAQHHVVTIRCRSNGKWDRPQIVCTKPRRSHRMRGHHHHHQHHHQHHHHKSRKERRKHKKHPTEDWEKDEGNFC
Chain of Avaren (Actinomycete K97) (chain, as listed by the source): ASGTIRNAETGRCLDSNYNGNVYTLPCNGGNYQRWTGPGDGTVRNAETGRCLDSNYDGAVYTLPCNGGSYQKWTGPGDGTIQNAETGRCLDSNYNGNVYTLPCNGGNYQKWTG
Chain of PILRb (Mus musculus), Q2YSF2 (Q2YSF2 entry or part of it): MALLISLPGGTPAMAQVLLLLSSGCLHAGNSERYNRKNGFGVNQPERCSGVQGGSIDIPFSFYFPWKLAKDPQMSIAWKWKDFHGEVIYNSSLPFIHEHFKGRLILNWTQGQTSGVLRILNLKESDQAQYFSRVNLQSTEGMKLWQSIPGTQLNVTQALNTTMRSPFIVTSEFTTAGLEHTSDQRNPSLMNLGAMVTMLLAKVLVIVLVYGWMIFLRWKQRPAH
Chain of 6RG (Lolium perenne) (chain, as listed by the source): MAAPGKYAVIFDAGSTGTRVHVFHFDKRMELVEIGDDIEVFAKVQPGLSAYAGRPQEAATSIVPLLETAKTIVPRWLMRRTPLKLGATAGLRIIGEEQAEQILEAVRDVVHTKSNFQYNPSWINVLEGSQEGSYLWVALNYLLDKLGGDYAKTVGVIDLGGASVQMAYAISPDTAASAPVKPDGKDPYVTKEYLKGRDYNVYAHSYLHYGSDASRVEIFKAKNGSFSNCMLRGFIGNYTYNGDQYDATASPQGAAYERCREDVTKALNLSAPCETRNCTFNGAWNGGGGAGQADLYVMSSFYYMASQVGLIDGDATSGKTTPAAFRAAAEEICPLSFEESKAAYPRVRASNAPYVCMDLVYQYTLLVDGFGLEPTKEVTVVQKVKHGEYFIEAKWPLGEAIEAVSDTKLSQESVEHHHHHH
Chain of wLAT-1A (Homo sapiens), Q01650 (Q01650 whole entry): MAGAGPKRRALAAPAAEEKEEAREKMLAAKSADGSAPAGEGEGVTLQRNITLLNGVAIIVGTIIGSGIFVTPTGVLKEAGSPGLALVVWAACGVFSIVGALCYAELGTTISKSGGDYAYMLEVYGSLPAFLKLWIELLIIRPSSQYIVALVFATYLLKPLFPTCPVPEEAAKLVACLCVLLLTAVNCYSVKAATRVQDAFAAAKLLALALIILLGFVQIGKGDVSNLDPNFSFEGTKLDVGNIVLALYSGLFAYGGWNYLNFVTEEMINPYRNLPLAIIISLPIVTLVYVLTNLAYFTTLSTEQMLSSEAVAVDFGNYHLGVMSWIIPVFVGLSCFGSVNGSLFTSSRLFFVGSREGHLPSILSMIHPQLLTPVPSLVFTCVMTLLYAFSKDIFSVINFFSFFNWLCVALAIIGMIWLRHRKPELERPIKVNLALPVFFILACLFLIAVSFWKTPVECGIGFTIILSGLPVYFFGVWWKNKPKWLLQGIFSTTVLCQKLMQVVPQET
Chain of Aggrecan (Rattus norvegicus), NP_071526 (chain, as listed by the source): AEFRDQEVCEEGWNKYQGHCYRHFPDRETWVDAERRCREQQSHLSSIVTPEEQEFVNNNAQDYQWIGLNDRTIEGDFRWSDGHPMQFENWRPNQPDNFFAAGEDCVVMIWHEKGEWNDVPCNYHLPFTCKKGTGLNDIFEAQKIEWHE
Chain of Regenerating Gene IV (Homo sapiens), Q9BYZ8 (Q9BYZ8 whole entry, looked up): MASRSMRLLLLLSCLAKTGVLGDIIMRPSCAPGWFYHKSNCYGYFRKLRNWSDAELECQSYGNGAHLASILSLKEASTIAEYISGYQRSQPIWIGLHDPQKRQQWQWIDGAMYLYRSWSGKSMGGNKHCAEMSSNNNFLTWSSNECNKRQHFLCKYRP

Neurocan (Homo sapiens), O14594
glycan array binding signal (z-score) [1]: -0.263 | glycan array binding signal (z-score) [2]: -0.779

PILRa (Mus musculus), Q2YSF3
glycan array binding signal (z-score) [3]: -0.088 | glycan array binding signal (z-score) [4]: -0.283 | glycan array binding signal (z-score) [5]: -0.231

Siglec-8 (Homo sapiens), Q9NYZ4
glycan array binding signal (z-score) [6]: -0.068 | glycan array binding signal (z-score) [7]: -0.067 | glycan array binding signal (z-score) ([8]; mutation: R125K): -0.113 | glycan array binding signal (z-score) [9]: 0.515 | glycan array binding signal (z-score) ([9]; mutation: R125K): 2.56 | glycan array binding signal (z-score) [10]: 0.69 | glycan array binding signal (z-score) ([11]; mutation: R125K): 0.13 | glycan array binding signal (z-score) [12]: 0.321 | glycan array binding signal (z-score) [13]: 0.483 | glycan array binding signal (z-score) [14]: 0.455 | glycan array binding signal (z-score) [1]: -0.209 | glycan array binding signal (z-score) ([4]; mutation: R125K): -0.502

PILRb (Mus musculus), Q2YSF2
glycan array binding signal (z-score) [6]: -0.5 | glycan array binding signal (z-score) [15]: -0.023

MpAFP RI GFP (Marinomonas primoryensis)
glycan array binding signal (z-score) [9]: 2.61 | glycan array binding signal (z-score) [16]: 5.48 | glycan array binding signal (z-score) [11]: 3.87

wLAT-1A (Homo sapiens), Q01650
glycan array binding signal (z-score) [17]: -0.343

CHI3L1 (Homo sapiens), P36222
glycan array binding signal (z-score) [18]: -0.062 | glycan array binding signal (z-score) [8]: -0.131 | glycan array binding signal (z-score) [1]: -0.106 | glycan array binding signal (z-score) [5]: -0.141

Aggrecan (Rattus norvegicus), NP_071526
glycan array binding signal (z-score) [15]: -0.184

Avaren (Actinomycete K97)
glycan array binding signal (z-score) [19]: -0.051 | glycan array binding signal (z-score) [14]: -0.016

Regenerating Gene IV (Homo sapiens), Q9BYZ8
glycan array binding signal (z-score) [20]: 1.48

6RG (Lolium perenne)
glycan array binding signal (z-score) [2]: -0.329
